Results reported in PubChem BioAssay (NCATS).
“And” between values parts separate entries of the source, which are not always exact repeats. Equal entries are not always repeated. Records with an inconclusive call do not appear. The source made the active and inactive calls. Unless noted, calls follow the shape of the dose curve; as a rule, active = well fitted curve in the direction sought with a large enough effect; inconclusive = small, poorly fitted or top-dose-only effect, or another doubt; inactive = no such curve, though single readings can be large; an effect the other way counts as inactive or inconclusive.

Tests used:
[1] = system: Es-2; assay: Primary qHTS to identify gynecologic anti-cancer compounds using libraries of approved drugs and bioactive compounds (AID 1345084); conditions: Gynecologic cancer cell panel viability, ATPlite luminescence, 48 h; series mostly up to 57.5 µM; also: % is scaled to controls: 0 for no effect and ±100 for the full control effect; nearly all actives have a fitted effect of over 55% in size
How it was run: (§1)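 Five-point cytotoxicity, 48 h drug exposure at 37 C, 5% CO2, on cells seeded 16 h beforehand. ATP content read by ATPlite luminescence.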

[2] = system: HeLa; assay: as above; conditions: Gynecologic cancer cell panel viability, ATPlite luminescence, 48 h; series mostly up to 57.5 µM
How it was run: as §1

[3] = system: Hek293T; assay: as above; conditions: Gynecologic cancer cell panel viability, ATPlite luminescence, 48 h, control line for the selectivity index; series mostly up to 57.5 µM
How it was run: as §1

[4] = system: JEG-3; assay: as above; conditions: Gynecologic cancer cell panel viability, ATPlite luminescence, 48 h; series mostly up to 57.5 µM
How it was run: as §1

[5] = system: PA-1; assay: as above; conditions: Gynecologic cancer cell panel viability, ATPlite luminescence, 48 h; series mostly up to 57.5 µM
How it was run: as §1

[6] = system: SKOV3; assay: as above; conditions: Gynecologic cancer cell panel viability, ATPlite luminescence, 48 h; series mostly up to 57.5 µM
How it was run: as §1

[7] = system: Tov-21-G; assay: as above; conditions: Gynecologic cancer cell panel viability, ATPlite luminescence, 48 h; series mostly up to 57.5 µM
How it was run: as §1

[8] = system: Tov112D; assay: as above; conditions: Gynecologic cancer cell panel viability, ATPlite luminescence, 48 h; series mostly up to 57.5 µM
How it was run: as §1

[9] = Drug repurposing screens with cells derived from glioblastoma tumor samples (AID 1345199); conditions: GBM patient neurospheres viability, ATP luminescence, 48 h; also: nearly all actives have a fitted effect of over 40% in size; also: potency is read from the fitted curve at half-maximal effect; as to activity, negative = cell killing: % is scaled to controls: 0 for no effect and ±100 for the full control effect
How it was run: (§2)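 Four patient lines of CD133+ GBM neurospheres were screened at several concentrations; hits were retested in those lines plus three slower-growing GBM lines, using 48-hour treatment and ATP-based viability.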

[10] = system: astro; assay: as above; conditions: viability, ATP luminescence, 48 h; series mostly up to 45.9 µM
How it was run: as §2

[11] = system: OV90; assay: Primary qHTS to identify gynecologic anti-cancer compounds using libraries of approved drugs and bioactive compounds (AID 1345084); conditions: Gynecologic cancer cell panel viability, ATPlite luminescence, 48 h; series mostly up to 57.5 µM; also: % is scaled to controls: 0 for no effect and ±100 for the full control effect; nearly all actives have a fitted effect of over 55% in size
How it was run: as §1

[12] = biological target: Nuclear receptor subfamily 1 group I member 2 (Rattus norvegicus) (UniProt Q9R1A7); assay: qHTS assay for small molecule activators of the rat pregnane X receptor (rPXR) signaling pathway (AID 651751; call rule not given here; also: 0% is about no effect); conditions: rPXR reporter cells, luciferase (One-Glo), 24 h
[13] = qHTS assay for small molecule activators of the human pregnane X receptor (PXR) signaling pathway (AID 720659; call rule not given here; also: 0% is about no effect); conditions: DPX-2 HepG2 CYP3A4-luciferase, 24 h; series mostly up to 92.3 µM
[14] = at 45.9 µM (top of the series), tumour line B
[15] = at 45.9 µM (top of the series), tumour line D
[16] = at 46 µM (top of the series), tumour line A

Chain of Nuclear receptor subfamily 1 group I member 2 (Rattus norvegicus) (Q9R1A7 whole entry, looked up): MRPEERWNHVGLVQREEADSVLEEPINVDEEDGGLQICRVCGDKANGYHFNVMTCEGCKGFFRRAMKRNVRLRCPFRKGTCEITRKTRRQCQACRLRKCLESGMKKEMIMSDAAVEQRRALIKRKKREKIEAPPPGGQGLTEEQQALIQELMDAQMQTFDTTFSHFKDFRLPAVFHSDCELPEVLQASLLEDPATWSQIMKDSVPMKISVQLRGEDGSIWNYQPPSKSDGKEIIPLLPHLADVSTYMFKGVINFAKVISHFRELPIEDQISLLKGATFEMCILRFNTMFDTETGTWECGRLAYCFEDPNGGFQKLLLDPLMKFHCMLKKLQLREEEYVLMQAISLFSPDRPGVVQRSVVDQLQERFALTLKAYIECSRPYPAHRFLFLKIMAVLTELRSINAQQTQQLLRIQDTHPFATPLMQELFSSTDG

NC(=O)CS(=O)C(c1ccccc1)c1ccccc1 (stereo unspecified)
inactive: Potency [1] | Potency [2] | outcome [3] | outcome [4] | Potency [5] | outcome [6] | Potency [7] | Potency [8] | activity, negative = cell killing [9, 14] -12.2% | activity, negative = cell killing [9, 15] -18.4% | activity, negative = cell killing [9, 16] -9.02% | Potency [10]

NNc1ccccc1
inactive: Potency [1] | Potency [2] | outcome [3] | outcome [4] | Potency [11] | Potency [5] | Potency [7] | Potency [8] | activity, negative = cell killing [9, 14] -3.46% | activity, negative = cell killing [9, 15] -1.72% | activity, negative = cell killing [9, 16] -20.5% | activity, negative = cell killing ([9]; at 46.1 µM (top of the series), tumour line C) 11.9% | Potency [10]

CC(C)(C)NCC(O)c1cc(Cl)c(N)c(C(F)(F)F)c1 (stereo unspecified)
inactive: Potency [1] | Potency [2] | outcome [3] | outcome [4] | Potency [11] | Potency [5] | outcome [6] | Potency [7] | Potency [8] | activity, negative = cell killing [9, 14] -7.42% | activity, negative = cell killing [9, 15] -9.1% | Potency [10]

CCC1(c2ccc(N)cc2)CCC(=O)NC1=O (stereo unspecified)
inactive: Potency [1] | Potency [2] | outcome [3] | outcome [4] | Potency [11] | Potency [5] | outcome [6] | Potency [7] | Potency [8] | activity, negative = cell killing [9, 14] -18.5% | activity, negative = cell killing [9, 15] -18.3% | Potency [10]

CC(C)(C)NCC(O)c1ccccc1Cl (stereo unspecified)
inactive: Potency [1] | Potency [2] | outcome [3] | outcome [4] | Potency [5] | outcome [6] | Potency [7] | Potency [8] | activity, negative = cell killing [9, 14] -9.73% | activity, negative = cell killing [9, 15] -4.92%

Nc1ccccc1C(=O)O
inactive: Potency [1] | Potency [2] | outcome [3] | outcome [4] | Potency [11] | Potency [5] | Potency [7] | Potency [8] | activity, negative = cell killing [9, 14] 2.36% | activity, negative = cell killing [9, 15] -8.9% | activity, negative = cell killing [9, 16] -2.87% | Potency [10] | max response [12] -1.41% | outcome [13]

CCCCC/C=C\C/C=C\C/C=C\C/C=C\CCCC(=O)NCC(=O)O
inactive: Potency [1] | Potency [2] | outcome [3] | outcome [4] | Potency [11] | Potency [5] | Potency [7] | Potency [8] | activity, negative = cell killing ([9]; at 4.17 µM (top of the series), tumour line A) -24.5% | activity, negative = cell killing ([9]; at 4.17 µM (top of the series), tumour line B) -4.38% | activity, negative = cell killing ([9]; at 4.17 µM (top of the series), tumour line D) -5.18%

O=C(O)CCCc1ccc(N(CCCl)CCCl)cc1
inactive: Potency [1] | Potency [2] | outcome [3] | outcome [4] | Potency [11] | Potency [5] | outcome [6] | Potency [7] | Potency [8] | activity, negative = cell killing [9, 14] -11.3% | activity, negative = cell killing [9, 15] -13.2% | max response [12] 4.32% and -0.624% | outcome [13]

C[C@@H]1CC2=CC(=O)CC[C@@H]2[C@H]2CC[C@@]3(C)[C@@H](CC[C@]3(C)O)[C@@H]21
inactive: Potency [1] | Potency [2] | outcome [3] | outcome [4] | Potency [5] | outcome [6] | Potency [7] | Potency [8]

COc1cc(OC)c(OC)cc1C=O
inactive: Potency [1] | Potency [2] | outcome [3] | outcome [4] | Potency [11] | Potency [5] | outcome [6] | Potency [7] | Potency [8] | activity, negative = cell killing ([9]; at 91.6 µM (top of the series), tumour line B) -6.05% | Potency [10] | max response [12] 5.78% | outcome [13]

O=C1c2ccccc2C(=O)c2ccccc21
inactive: Potency [1] | Potency [2] | outcome [3] | outcome [4] | Potency [11] | Potency [5] | outcome [6] | Potency [7] | Potency [8] | activity, negative = cell killing [9, 14] 4.04% | activity, negative = cell killing [9, 15] -17.8% | Potency [10] | max response [12] 4.64%

O=C(CCCN1CCC2(CC1)C(=O)NCN2c1ccccc1)c1ccc(F)cc1
active: Potency ([9]; tumour line A) 2.24 µM | Potency ([9]; tumour line D) 12.6 µM
inactive: Potency [1] | Potency [2] | outcome [3] | outcome [4] | Potency [5] | outcome [6] | Potency [7] | Potency [8] | Potency [10]

CC(C)c1c(CN(C)C(C)Cc2ccccc2)n(C)n(-c2ccccc2)c1=O (stereo unspecified)
active: Potency ([9]; tumour line A) 11.2 µM
inactive: Potency [1] | Potency [2] | outcome [3] | outcome [4] | Potency [5] | outcome [6] | Potency [7] | Potency [8] | activity, negative = cell killing ([9]; at 21.2 µM (top of the series), tumour line B) -20.9% | activity, negative = cell killing ([9]; at 21.2 µM (top of the series), tumour line D) -18.5% | Potency [10]

COP(=S)(OC)SCN1C(=O)c2ccccc2C1=O
inactive: Potency [1] | Potency [2] | outcome [3] | outcome [4] | Potency [11] | Potency [5] | outcome [6] | Potency [7] | Potency [8] | activity, negative = cell killing [9, 14] -19.8% | activity, negative = cell killing [9, 15] -8.89% | Potency [10] | max response [12] -5.41% | outcome [13]

Nc1nc(N)nc(NC2CC2)n1
inactive: Potency [1] | Potency [2] | outcome [3] | outcome [4] | Potency [11] | Potency [5] | outcome [6] | Potency [7] | Potency [8] | activity, negative = cell killing [9, 14] -5.44% | activity, negative = cell killing [9, 15] -12.5% | max response [12] 2.97% | outcome [13]
